Source: PubChem BioAssay
Compounds with a hit are over-represented: about 2.2% of the library has one in this group of screens.
Ba/F3 V617F tox = reduce viability of Ba/F3 cells dependent on JAK2V617F. Ba/F3 EpoR-JAK2V617F viability, ATP luminescence. inhibition, % at 5.6 µM. 220,000 compounds, 1.1% hits. AID 1446;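 active = inhibition above the campaign mean plus 3 SD over all tested compounds, cut at about 24% in these data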;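 note: cytokine-independent growth of Ba/F3 cells driven by EpoR plus mutant JAK2; 0% = DMSO-treated cells and 100% = JAK inhibitor I control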
BaF3 tox = parental Ba/F3 viability inhibition as JAK2V617F counter-screen; inhibition, % at 5.6 µM; CellTiter-Glo ATP luminescence; 220,000 compounds, 1.1% hits;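 active = inhibition above a per-campaign cutoff, the mean inhibition of all tested compounds plus 3 SD, cut at about 27% in these data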;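 note: 0% = DMSO wells and 100% = JAK Inhibitor I control wells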
aSyn UTR inh = MLPCN primary screen, SNCA 5' untranslated region; alpha-synuclein 5'UTR reporter, inhibitor activity; inhibition, % (tested at 7.5 µM); 300,000 compounds, 0.82% hits; AID 1813; in the data active = inhibition above about 60%;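 note: H4 neuroglioblastoma cells stably carrying SNCA 5'UTR luciferase fusion; 0% = DMSO wells and 100% = positive control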
KLF5 inhibitor = kruppel-like factor 5 inhibition; inhibition, % at 5 µM; AID 1700; 290,000 compounds, 0.23% hits; DLD-1 KLF5 promoter-luciferase reporter, luminescence;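 active = inhibition above a per-plate limit of that plate's mean compound inhibition plus 3 SD, cut at about 60% in these data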;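 note: 0% = DMSO wells and 100% = LY294002 at 200 µM; higher means less KLF5 promoter-driven luciferase light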
APP 5UTR inh = APP translation inhibition. SH-SY5Y APP 5'UTR-luciferase reporter, luminescence. inhibition, % at 2 µM. 190,000 compounds, 0.82% hits. AID 1285;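 active = inhibition above a set limit, derived from the sample mean plus 3 SD, cut at about 45% in these data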
IEC-6 cytotox = kills IEC-6 intestinal cells in KLF5 counter-screen; IEC-6 cytotoxicity, luminescence viability; inhibition, % at 5 µM; AID 1825; 290,000 compounds, 0.78% hits; in the data active = inhibition above about 22%;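 note: 0% = plate median of test compound wells and 100% = cytotoxic reference compound wells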
The depositor's hits bear a star; · = no result shown.

SMILES	Ba/F3 V617F tox	BaF3 tox	aSyn UTR inh	KLF5 inhibitor	APP 5UTR inh	IEC-6 cytotox
O=C(Nc1cccc(-c2cn3cccnc3n2)c1)c1ccc(Br)o1	4	6	-50	-24	54*	4
Cc1ccc(S(=O)(=O)Nc2ccccc2N2CCOCC2)cc1	·	·	-5	-18	·	5
Cc1ccc(NC(=O)C[n+]2cc(-c3ccccc3)n3c2CCC3)cc1	-1	-2	25	0	·	-4
O=C(CCn1cccn1)Nc1ccc2c(c1)OCO2	·	·	-13	-4	·	6
COc1ccc(CN=C(N)N=C(N)N)cc1Cl	4	22	-2	-21	-15	0
CC(=O)Nc1ccc2c(c1)nc1n2CCN(C2CCCCC2)C1	-4	4	·	-1	-103	2
CCc1nnc(NC(=O)CSc2nc3ccccc3o2)s1	-1	3	-1	-23	47*	2
Cn1ncc(Cl)c1C(=O)NCC1CCCO1 (stereo not given)	·	·	-19	-15	·	-5
CCC(=O)Nc1ccc(NC(=S)Nc2ccccc2)cc1	-2	58*	-10	-18	-11	-2
c1ccc(-c2noc(-c3ccccc3-c3ccccc3)n2)cc1	-3	2	-7	-10	14	4
Cc1ccc(S(=O)(=O)NCc2ccccc2)cc1C(=O)NC1CCC(C)CC1 (stereo not given)	·	·	-64	-144	·	0
CC1CCC/C(=N/Nc2ccc([N+](=O)[O-])cc2[N+](=O)[O-])C1 (stereo not given)	0	6	7	-30	79*	-2
COc1ccc(-c2nnc(NC(=O)c3ccc(S(=O)(=O)N4COCC4(C)C)cc3)o2)cc1	21	46*	76*	26	33	10
COC(=O)c1cccc(NC(=O)c2onc3c2CCCC3)c1	2	6	79*	-165	-99	6
O=C(Nc1cccc(C(F)(F)F)c1)c1ccc2nc(-c3ccco3)c(-c3ccco3)nc2c1	3	49*	16	1	-12	-1
COc1cc(OC)cc(-c2cc3nc(C)c(CCC(=O)O)c(C)n3n2)c1	-2	4	·	33	78*	-10
O=C(CCCN1C(=O)/C(=C/c2ccccc2Cl)SC1=S)NNC(=O)c1ccccc1Cl	-4	0	100*	27	41	-1
COc1ccc(-c2cnnc(N/N=C/c3ccc(-c4ccc([N+](=O)[O-])cc4)o3)n2)cc1	-1	5	·	-28	90*	0
CC(=O)Nc1sc(NC(=O)c2ccc([N+](=O)[O-])cc2)nc1-c1cccs1	11	46*	-4	-5	·	8
COc1ccc(NC(=S)NN(C)C(=S)Nc2ccc(OC)cc2)cc1	1	4	23	-4	93*	14
COC(=O)C1=C(C)NC(C)=C(C(=O)OC)C1c1ccc2ccccc2n1	-3	1	3	-27	·	-4
COc1cc(C(=O)N/N=C/c2cn(Cc3cccc(F)c3)c3ccccc23)ccc1O	·	·	62*	-13	·	2
COc1ccccc1C1c2[nH]c3ccccc3c2CCN1Cc1ccc(NC(C)=O)s1 (stereo not given)	2	1	17	-1	·	1
COc1ccc(-c2nc(-c3ccccn3)ncc2S(C)(=O)=O)cc1	1	11	14	-11	11	2
CC[N+](C)(C)CCN(Cc1ccc(Cl)cc1)c1ccccn1	27*	39*	0	-11	-12	-3
SMILES	Ba/F3 V617F tox	BaF3 tox	aSyn UTR inh	KLF5 inhibitor	APP 5UTR inh	IEC-6 cytotox
C/C(=N\Nc1nc(C)cc(-c2ccccc2)n1)c1ccc(O)cc1	·	·	-24	-63	·	15
Cc1ccc(-c2c[n+](Cc3cccc(Cl)c3)c3n2CCC3)cc1	82*	75*	21	-1	·	4
O=S(=O)(c1ccc(Br)cc1)c1nc(-c2ccccc2)oc1NCCN1CCOCC1	·	·	-23	-20	·	-3
COc1ccc(CCN2CCC(Nc3nc4ccccc4n3Cc3ccc(F)cc3)CC2)cc1	75*	41*	103*	-29	3	4
CCOc1ccc(Cc2nnc(SCC(=O)Nc3c(C)cccc3C)[nH]c2=O)cc1	·	·	11	·	·	·
COc1ccc(C2=NOC(C(=O)Nc3ccc4c(c3)OCCO4)C2)c(OC)c1 (stereo not given)	·	·	-11	-4	·	2
O=C(NCCCN1CCCC1=O)c1ccc(NS(=O)(=O)c2cccc([N+](=O)[O-])c2)cc1	·	·	-3	·	·	·
CC1C(=O)C(C)C(c2ccc(Cl)cc2)NC1c1ccc(Cl)cc1 (stereo not given)	·	·	68*	·	·	·
CCOC(=O)[C@H](CCc1ccccc1)N[C@@H](C)C(=O)N1[C@H](C(=O)O)C[C@@H]2CCC[C@@H]21	·	·	22	·	·	·
Oc1ccc(-c2csc(-c3cccnc3)n2)cc1O	41*	37*	-96	-110	·	16
CCc1ccccc1NC(=S)N=Nc1c(O)n(C)c2ccc(S(=O)(=O)N3CCOCC3)cc12	1	2	80*	-3	38	-3
O=C(c1ccccc1)c1ccc2nc(-c3ccc(NC(=O)c4ccccc4Br)cc3)[nH]c2c1	1	-3	75*	-31	-23	10
CCOc1ccccc1-n1nnnc1SCC(=O)Nc1cc(C)on1	-5	39*	-11	2	-6	4
O=C(Nc1ccc2oc(=O)ccc2c1)c1ccc(-c2cccc(Cl)c2)o1	2	1	14	-8	·	7
COc1ccccc1-c1ccc(SCc2cccc(C)c2)nn1	61*	66*	-14	-18	-21	4
COc1ccc(-c2c[n+](CC(=O)OC3CC(C)CCC3C(C)C)c3n2CCC3)cc1 (stereo not given)	99*	82*	-20	22	2	13
CCN1CCN(c2c(Cl)cccc2NC(=O)c2ccc([N+](=O)[O-])o2)CC1	·	·	79*	5	·	0
C[n+]1ccc(/C=C/c2ccccc2O)c2ccccc21	58*	71*	-14	6	12	-2
COc1cc(/C=N/NC(=O)c2c(-c3c(Cl)cccc3Cl)noc2C)ccc1OCC(N)=O	·	·	-3	-30	·	2
COc1ccc(/C=C2\SC(=S)N(CCCC(=O)NNC(=O)c3ccccc3O)C2=O)cc1	-3	3	75*	-28	65*	2
Cc1ccc2c(c1)S/C(=C/c1ccc[n+](CCO)c1)N2C	87*	68*	-38	-9	9	-11
O=[N+]([O-])c1ccc(S(=O)(=O)Nc2nnc(C3CCCCC3)s2)cc1	·	·	8	-27	·	-3
COc1cc(OC)c(OC)cc1CNC(=O)c1ccc(COc2ccccc2)cc1	·	·	-5	-14	·	-3
COC(=O)CNC(=O)C1CCN(S(=O)(=O)c2cnc[nH]2)CC1	·	·	-13	2	·	-9
COc1ccc2cc(-c3cc(C(=O)O)c4ccccc4n3)ccc2c1	13	15	78*	41	-84	3
